In PubChem BioAssay:
Active and inactive are the calls of the source. Unless noted, no rule for the calls is given here.

Key:
[1] = A549 cell viability effects, profiling panel, calcein-AM fluorescence, 48 h, basal (AID 1162); settings: higher = more signal; also: test concentration not given here
[2] = adipocyte viability effects, profiling panel, cell-based, 3T3-L1 adipocytes, calcein-AM fluorescence, 48 h, basal (AID 1163); settings: 3T3-L1 adipocytes viability, higher = more signal; also: test concentration not given here
[3] = HepG2 cell viability effects, profiling panel, calcein-AM fluorescence, 48 h, basal (AID 1164); settings: higher = more signal; also: test concentration not given here
[4] = MM1S cell viability effects, profiling panel, calcein-AM fluorescence, 48 h, basal (AID 1165); settings: higher = more signal;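 also: viability of MM1S multiple myeloma cells under basal unstimulated conditions; test concentration not given here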
[5] = basal RPMI8226 viability, no added stimulus, profiling panel, cell-based, calcein-AM fluorescence, 48 h, PK04 Diversity Set (AID 1166); settings: RPMI8226 myeloma viability, higher = more signal;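 also: cells grown under basal conditions without added stimulus; test concentration not given here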
[6] = basal HepG2 mitochondrial membrane potential changes, profiling panel, cell-based, JC-1 fluorescence, 24 h, 100 nL compound (AID 1167); settings: higher = more signal; also: test concentration not given here
[7] = basal 3T3-L1 adipocyte mitochondrial potential changes, profiling panel, cell-based, JC-1 fluorescence, 3T3-L1 adipocytes, 24 h, 100 nL compound (AID 1168); settings: JC-1 mitochondrial fluorescence, higher = more signal, called active from +8 up or from −8 down; also: test concentration not given here
[8] = basal RPMI8226 mitochondrial membrane potential changes, profiling panel, cell-based, JC-1 fluorescence, 24 h, 100 nL compound (AID 1169); settings: RPMI8226 myeloma, JC-1 mitochondrial potential fluorescence, higher = more signal; also: test concentration not given here
[9] = basal MM1S mitochondrial membrane potential changes, profiling panel, cell-based, JC-1 fluorescence, 24 h, 100 nL compound (AID 1170); settings: higher = more signal; also: test concentration not given here
[10] = A549 lung cancer cell viability effects, profiling panel, resazurin fluorescence, 24 h, PK04 Diversity Set (AID 1171); settings: higher = more signal, called active from +8 up or from −8 down; also: test concentration not given here
[11] = HepG2 liver cancer cell viability effects, profiling panel, resazurin fluorescence, 24 h, PK04 Diversity Set (AID 1172); settings: higher = more signal; also: test concentration not given here
[12] = basal S. cerevisiae growth modulation, no modifier, primary screen, OD600, strain BY4716, 24 h, basal condition (AID 1173); settings: OD600, 24 h, higher = more signal, called active from +8 up or from −8 down
[13] = MM1S myeloma cell viability, profiling panel, resazurin fluorescence, basal, 24 h, PK04 Diversity Set (AID 1174); settings: higher = more signal, called active from +8 up or from −8 down;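 also: MM1S multiple myeloma cell line; test concentration not given here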
[14] = target: Dihydroorotate dehydrogenase (quinone), mitochondrial (Plasmodium falciparum (isolate 3D7)) (UniProt Q08210); test: PfDHODH enzyme inhibitors, primary screen, biochemical, C-terminal His tag, absorbance 600 nm (AID 1175); settings: DCIP absorbance 600 nm, higher = more signal, called active from +8 up or from −8 down;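 also: recombinant parasite enzyme with a five histidine tag at its C terminus; test concentration not given here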
Dihydroorotate dehydrogenase (quinone), mitochondrial (Plasmodium falciparum (isolate 3D7)), sequence (Q08210 whole entry, looked up): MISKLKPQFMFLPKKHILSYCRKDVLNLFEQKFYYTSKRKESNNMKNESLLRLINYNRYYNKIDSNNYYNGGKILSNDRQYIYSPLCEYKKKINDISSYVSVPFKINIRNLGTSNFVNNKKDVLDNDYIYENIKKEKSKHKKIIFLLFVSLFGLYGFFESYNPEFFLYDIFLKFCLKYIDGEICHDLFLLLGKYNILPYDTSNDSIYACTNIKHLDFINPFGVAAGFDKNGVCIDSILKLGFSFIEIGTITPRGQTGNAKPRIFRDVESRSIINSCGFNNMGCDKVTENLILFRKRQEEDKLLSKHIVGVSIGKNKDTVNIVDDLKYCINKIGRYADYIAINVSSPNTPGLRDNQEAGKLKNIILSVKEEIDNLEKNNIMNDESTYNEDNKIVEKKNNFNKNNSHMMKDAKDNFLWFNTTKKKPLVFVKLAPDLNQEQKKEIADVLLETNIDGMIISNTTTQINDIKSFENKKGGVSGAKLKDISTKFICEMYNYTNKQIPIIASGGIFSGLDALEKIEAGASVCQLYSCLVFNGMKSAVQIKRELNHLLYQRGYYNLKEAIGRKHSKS

[15] = P. aeruginosa biofilm formation inhibitors, primary screen, strain PAO1, LB-PBS medium, absorbance 600 nm (AID 1176); also: test concentration not given here; settings: P. aeruginosa PAO1 growth/biofilm, A600, 12 h; higher = more signal
[16] = S. cerevisiae RM11-1a growth modifiers, primary screen, strain RM11-1a, OD600, basal, 24 h (AID 1177); settings: OD600, 24 h, higher = more signal, called active from +8 up or from −8 down;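 also: cultures grown under basal conditions with no added stressor; test concentration not given here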
[17] = E. coli acrAB mutant growth effects, primary screen, E. coli filamentation inducers, strain DRC39, OD650, 24 h (AID 1178); settings: higher = more signal, called active from +8 up or from −8 down;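 also: growth measured as culture turbidity by optical density at 650 nm; test concentration not given here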
[18] = E. coli acrAB mutant growth effects, primary screen, E. coli filamentation inducers, strain DRC39, OD650, 48 h (AID 1179);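 also: screen aims at cell division blockers that make cells filament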; settings: E. coli DRC39 delta-acrAB growth, higher = more signal, called active from +8 up or from −8 down
[19] = RPMI8226 myeloma cell viability, profiling panel, resazurin fluorescence, basal, 24 h, PK04 Diversity Set (AID 1180); settings: higher = more signal;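 also: RPMI8826 multiple myeloma cell line at 5000 cells per well; test concentration not given here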
[20] = target: E3 ubiquitin-protein ligase XIAP (Homo sapiens) (UniProt P98170); test: XIAP binders, primary screen, biophysical, small-molecule microarray, fluorescence 635 nm (AID 1181); settings: small-molecule microarray binding, higher = more signal;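 also: score merges 667 nm emission and signal to noise over triplicate slides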
E3 ubiquitin-protein ligase XIAP (Homo sapiens), sequence (P98170 whole entry, looked up): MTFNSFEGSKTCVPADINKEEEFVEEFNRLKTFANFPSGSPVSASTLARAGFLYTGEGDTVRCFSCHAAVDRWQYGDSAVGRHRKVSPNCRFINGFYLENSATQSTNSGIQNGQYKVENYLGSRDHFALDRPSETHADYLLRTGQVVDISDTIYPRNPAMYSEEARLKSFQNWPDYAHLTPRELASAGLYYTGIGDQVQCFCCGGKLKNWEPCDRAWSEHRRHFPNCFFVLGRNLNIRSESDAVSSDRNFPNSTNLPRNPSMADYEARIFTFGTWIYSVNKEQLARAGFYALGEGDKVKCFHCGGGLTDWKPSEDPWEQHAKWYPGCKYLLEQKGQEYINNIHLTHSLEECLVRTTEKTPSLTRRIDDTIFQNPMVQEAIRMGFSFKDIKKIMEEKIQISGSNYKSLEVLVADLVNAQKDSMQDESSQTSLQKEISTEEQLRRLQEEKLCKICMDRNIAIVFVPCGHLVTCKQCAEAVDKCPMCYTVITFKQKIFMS

Structure (SMILES)	z-score [1]	z-score [2]	z-score [3]	z-score [4]	z-score [5]	z-score [6]	z-score [7]	z-score [8]	z-score [9]	z-score [10]	z-score [11]	z-score [12]	z-score [13]	composite z-score [14]	z-score [15]	z-score [16]	z-score [17]	z-score [18]	z-score [19]	composite z-score [20]
COC(=O)Cn1c(C(=O)N2CCCC2)cc2c1C[C@H]1CN(C(=O)c3ccccc3)[C@@](Cc3ccc(F)cc3)(C(=O)OC)[C@@H]21	1.13	0.0791	0.476	-0.297	0.63	0.669	-1.47 (inactive)	-0.135	-1.68	-0.581 (inactive)	0.716	0.702 (inactive)	-1.35 (inactive)	-0.653 (inactive)	0.756 (inactive)	-1.54 (inactive)	-0.132 (inactive)	-0.181 (inactive)	0.303	0.303
CC(C)CNC(=O)[C@@H]1c2ccccc2C(=O)N(Cc2cc(F)cc(C(F)(F)F)c2)[C@H]1c1ccc(CO)cc1	2.21	-0.979	1.37	-0.215	0.857	2.31	0.299 (inactive)	-0.137	0.205	0.317 (inactive)	0.564	-0.874 (inactive)	0.895 (inactive)	0.369 (inactive)	0.801 (inactive)	-0.604 (inactive)	1.84 (inactive)	1.42 (inactive)	1.16	0.0651
COC(=O)[C@@]1(Cc2ccccc2)[C@H]2c3cc(C(=O)N4CCCC4)[nH]c3C[C@H]2CN1C(=O)c1ccccc1	-1.12	0.904	-0.585	0.277	-1.17	0.288	-1.17 (inactive)	-0.786	-0.28	0.412 (inactive)	-0.6	0.146 (inactive)	-0.89 (inactive)	-0.171 (inactive)	0.026 (inactive)	0.198 (inactive)	-0.79 (inactive)	-0.548 (inactive)	-0.183	-0.247
CN(C)CCCCNC(=O)[C@H]1C[C@H]2C(=O)N[C@@H](CCCCN(C)C)C(=O)N2[C@H]1c1cccc(OCCO)c1	-0.317	0.0593	-0.269	-0.0355	0.495	0.13	0.429 (inactive)	0.426	0.23	0.471 (inactive)	1.11	0.427 (inactive)	0.895 (inactive)	-0.493 (inactive)	-1.48 (inactive)	0.807 (inactive)	0.0233 (inactive)	-0.0221 (inactive)	0.45	-0.0559
